Results filed as inconclusive are left out. A number with no mark means an inactive call. Calls follow the shape of the dose curve; as a rule, active = well fitted cell-killing curve with a large enough effect; inconclusive = small, poorly fitted or top-dose-only effect; inactive = flat fitted curve, though single readings scatter.
Test: Cell Viability - LYMP2-013 (AID 970);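 also: cells exposed to compound for 24 h at 37 °C; 0% = DMSO only and full inhibition = tetraoctylammonium bromide control; nearly all actives have a fitted effect of over 55% in size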
Conditions: LYMP2-013 lymphoblastoid cells viability; series mostly up to 92.2 µM; activity change, negative = cytotoxic: at the top concentration
Description: NIH Chemical Genomics Center [NCGC]
NIH Molecular Libraries Screening Centers Network [MLSCN]
National Institutes of Environmental Health Sciences [NIEHS]
National Toxicology Program [NTP]
We have developed a 1536-well cell-based assay for quantitative high throughput screening (qHTS) against a number of cell lines to determine in vitro cytotoxicity of small molecules. This particular assay uses a human lymphoblastoid cell line (LYMP2-013) purchased from Coriell Institute for Medical Research.
NCGC Assay Protocol Summary:
The CellTiter-Glo luminescent cell viability assay (Promega) is a homogeneous method to measure the number of viable cells in culture. The end point readout of this assay is based on quantitation of intracellular ATP, an indicator of metabolic activity, using the luciferase reaction. Luciferase catalyzes the oxidation of beetle Luciferin to oxyluciferin and light in the presence of ATP. The luminescent signal is proportional to amount of ATP present.
Using the CellTiter-Glo luminescent cell viability assay, the amount of cellular ATP was measured in the lymphoblastoid cell line with complete culture medium following compound treatment for 24 hours. The assay was performed in opaque white Kalypsys 1536-well plates. In the screen, tetraoctylammonium bromide was used as positive control. Library compounds were measured for their ability to cause acute toxicity in the cell line, as reflected by a decrease in intracellular ATP levels, in a concentration-dependent manner. […] AC50 values were determined from concentration-response data modeled with the standard Hill equation.
qHTS protocol for CellTiter Glo lymphoblastoid cellular assay
[Step] [Parameter] [Value] [Description]
1. Reagent; 5 uL; 2500 lymphoblastoid cells/well
2. Time; 5 hr; 37 C incubation
4. Controls; 23 nL; Tetraoctylammonium bromide 6.4pM to 92 uM
5. Time; 24 hr; 37 C incubation
6. Reagent; 5 uL; CellTiter Glo reagent
7. Time; 30 min; Room Temperature
8. Detection; Luminescence; Viewlux plate reader
Keywords: cell viability, cytotoxicity, lymphoblastoid cell line, luminescence, NTPHTS, NTPHTS_NCGC, NIEHS, DSSTox, MLSMR, MLSCN, NIH Roadmap, qHTS, NCGC

Compound	activity change, negative = cytotoxic
Cc1cccc(C)c1O	-2.24%
Nc1cccc(N)c1	1.66%
Cc1cccc(C)c1	-2.49%
CCCOCC(C)OCC(C)O (stereo not given)	-0.929%
C=C(C)C(=O)OC	-1.97%
C=Cc1ccccc1C=C	-4.5%
Nc1cccc(O)c1	-4.53%
CCCC(Cl)CCCC(Cl)CCC(Cl)CCC(Cl)CCC(Cl)CCCC(Cl)CCC (stereo not given)	-2.07%
CC(O)CC(C)O (stereo not given)	-9.55%
CC(C)=C1CCC(C)CC1=O (stereo not given)	-6.44%
C/C=C1\CC2C=CC1C2 (stereo not given)	3.6%
O=C(O)c1c(Cl)cccc1Cl	-11.2%
CCOc1ccccc1N	-4.12%
CCCCC=O	-5.13%
O=Cc1c(Cl)cccc1Cl	-5.4%
Clc1ccc(Cl)c(Cl)c1Cl	-6.8%
CC(C)CO	-3.29%
Cc1ccc2ncccc2c1	-10.9%
Nc1ccc(F)cc1F	-3.18%
CCN(CC)c1cccc(O)c1	-3.77%

Compound	activity change, negative = cytotoxic
CC(=O)OC(C)C	-7.6%
CC/C(C)=N/O	-3.55%
Cc1ccc(C)c(O)c1	-0.437%
CC(=C/C=C/C(C)=C/C=C/C=C(C)/C=C/C=C(C)/C=C/C(=O)O)/C=C/C(=O)O	-5.4%
OC/C(Br)=C(\Br)CO	1.66%
Cc1ccco1	-8.95%
NS(=O)(=O)O	-8.6%
CC(C)(C)c1ccc(OCC2CO2)cc1 (stereo not given)	-13%
COc1ccc(OC)cc1	-5.02%
c1ccc(Oc2ccccc2)cc1	-5.1%
CC(=O)Nc1cccc(N)c1	0.056%
CCc1ccccc1O	-0.626%
ICCc1ccccc1	-18.4%
Nc1cc(Cl)c(N)c(Cl)c1	4.22%
C=Cc1ccc(C=C)cc1	-6.34%
Cc1cc(C2(c3cc(C)c(O)cc3C)OS(=O)(=O)c3ccccc32)c(C)cc1O	-9.36%
CNC(=O)c1ccccc1	-3.36%
CCC=O	-3.1%
CCC(C)(C)C	0.785%
O=Cc1ccccc1Cl	-4.83%

— PubChem BioAssay (NCATS)
